From PubChem
Compounds with a hit are over-represented: about 2.8% of the library has one in this group of screens.
BRCA1 expr act – increases BRCA1 expression. MCF7-BRCA1-FFLuc reporter, luminescence, 48 h; response scale: scaled: vehicle 0%, 10 µM genistein 100%. 380,000 tested, 1.1% active. AID 624202. Potency, µM (highest dose often 46.1 µM), for inactives: at the top dose activation, usual class: activators; further: nearly all actives have a fitted effect of over 80% in size
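Activators of BRCA1 expression were detected as increased firefly luciferase luminescence in engineered MCF7 cells after 48 h compound incubation. Signals were scaled to genistein 10 microM as full activation.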
GLP-1R agonist – activates the human GLP-1 receptor; P43220; HEK293 GLP-1R CRE-luciferase, luminescence, 4-6 h; cells express a hypersensitive GLP-1R form; Potency, µM (series often up to 45.6 µM), inactives show at the highest dose activation, actives largely listed as activators; 380,000 tested, 0.007% active; AID 624172; further: % of control where 0% means no effect
Target sequence (P43220 whole entry, looked up): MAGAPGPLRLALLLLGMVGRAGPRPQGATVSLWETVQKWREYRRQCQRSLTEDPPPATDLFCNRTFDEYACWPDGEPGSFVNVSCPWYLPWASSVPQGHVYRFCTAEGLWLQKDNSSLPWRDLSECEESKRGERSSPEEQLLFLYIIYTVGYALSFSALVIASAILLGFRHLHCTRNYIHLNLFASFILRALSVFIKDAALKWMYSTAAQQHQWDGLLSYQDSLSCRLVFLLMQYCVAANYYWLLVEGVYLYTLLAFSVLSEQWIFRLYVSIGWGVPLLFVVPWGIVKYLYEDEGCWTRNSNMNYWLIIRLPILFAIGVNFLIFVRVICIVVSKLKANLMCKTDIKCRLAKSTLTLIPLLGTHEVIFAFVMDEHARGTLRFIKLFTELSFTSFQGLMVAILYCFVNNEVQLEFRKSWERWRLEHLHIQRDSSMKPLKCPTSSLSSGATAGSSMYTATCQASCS
Mito fusion act – mitochondrial division inhibition or fusion activation; S. cerevisiae fusion-defective mutant growth rescue, CellTiterGlo 48 h; Potency, µM (top dose mostly 46.1 µM), without a hit: at the top dose growth rescue (activation), hits mostly activators; 320,000 tested, 0.23% active; AID 485298; further: % of control where 0% means no effect; nearly all actives have a fitted effect of over 45% in size
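Yeast fusion mutant, YPEG (non-fermentable carbon), compound, 48 h at 37C non-permissive; CellTiterGlo added, 10 min RT, luminescence read. Rescued growth = division inhibition.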
GLP1R cytotox – cytotoxicity counter-screen for GLP-1 receptor inverse agonists. HEK293 cAMP-luciferase reporter cells, luminescence, 24 h. Potency, µM (doses to about 38.3 µM), without a hit: top-dose activity change, negative = inhibition, usual class: inhibitors. 410,000 tested, 0.13% active. AID 624418;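 further: loss of luciferase light is scored as toxicity; on the % scale 0 is the no-effect control and ±100 the full control effect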
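MLSMR compounds, 24 hr on cells at 37 deg C/5% CO2; luminescence after luciferase reagent (12 min RT). Inhibition counted as the undesired cytotoxic outcome.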
GLP1R inv ag – GLP-1 receptor (human) inverse agonism. P43220. HEK293 GLP-1R CRE-luciferase, luminescence, 24 h; GLP-1R form is constitutively active. Potency, µM (top dose mostly 38.3 µM), for inactives: at the top dose activity change, negative = inhibition, usual class: inhibitors. 410,000 tested, 1.6% active. AID 624417; further: on the % scale 0 is the no-effect control and ±100 the full control effect; nearly all actives have a fitted effect of over 55% in size
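GLP-1R inverse agonism mode: basal reporter luminescence in engineered HEK293 cells measured after one day of compound exposure at 37 deg C, with a 12 min room-temperature detection step.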
The depositor's hits bear a star; u = inconclusive; x = no result shown. The call rests on the fitted dose curve; in most records, active means well fitted curve in the direction sought with a large enough effect; inconclusive means small, poorly fitted or top-dose-only effect, or another doubt; inactive means no such curve, though single readings can be large; an effect the other way counts as inactive or inconclusive. Potency means the concentration at half of the fitted maximal effect.

SMILES	BRCA1 expr act	GLP-1R agonist	Mito fusion act	GLP1R cytotox	GLP1R inv ag
NC(=S)NN=C(c1ccc(F)cc1)C1CC1	-8.5%	-5.5%	x	10µM*	u
CC(=O)N1N=C(c2ccc(C)cc2)CC1c1ccco1 (configuration not stated)	12.6µM*	22.4%	8.2%	-6.1%	6.8%
O=c1c2cc(F)ccc2sn1-c1ccccc1	26.0%	7.1%	-38.6%	-8.2%	7.3%
O=C(Nc1cc(S(=O)(=O)N2CCCCC2)ccc1Cl)c1ccccc1NS(=O)(=O)c1ccc(F)cc1	-71.5%	-10.8%	-7.8%	u	2.82µM*
COc1ccc(C(=O)Nc2cnc(NC(=O)c3cccs3)cc2C)cc1	7.08µM*	3.9%	10.2%	-8.5%	u
O=C(NC1=NCCS1)c1cccc(OC(F)F)c1	2.82µM*	-6.9%	u	-14.1%	-22.0%
NC(=O)C1CCN(C(=O)c2ccc(-c3ccccc3Cl)o2)CC1	105.5%	3.5%	-1.1%	-13.3%	4.2%
Nc1nc2ccccc2n1/N=C/c1ccc2c(c1)OCO2	5.62µM*	2.3%	-4.7%	0.0%	-1.9%
CCN1C[C@@H]2[C@@H]3C(=O)N(Cc4ccccc4)C(=O)[C@@H]3[C@](C)(C1=O)N2C(=O)c1ccc(Br)cc1	-1.8%	-2.7%	x	u	5.9%
O=C(C(O)c1ccccc1)N1CCN(S(=O)(=O)c2ccc(OC(F)(F)F)cc2)CC1 (configuration not stated)	x	x	x	1.1%	10.9%
C#Cc1ccc(NC(=O)C2(C)CCN2C(=O)c2ccccc2CCc2ccccc2)cc1 (configuration not stated)	-30.3%	1.7%	x	3.1%	u
S=C1NCCc2ccc(Cl)cc2C1c1ccccc1 (configuration not stated)	-5.9%	-5.6%	25.0%	u	11.2µM*
Cc1cc(NC(=O)c2cc(-c3ccc(C)s3)nc3ccccc23)no1	-0.3%	0.3%	1.2%	4.7%	-6.7%
Cc1cc(Cl)c(OCCOCCN2CCN(C)CC2)c(Br)c1	3.7%	11.6%	-12.5%	-15.8%	u
CC(=O)N(C(C)=O)c1c(C#N)c(C)n(-c2ccccc2)c1C(=O)c1ccccc1	-12.5%	-12.2%	-6.4%	-8.3%	5.62µM*
NC(=O)c1cccc(-c2ccnc3c2CC(C(=O)NCC2CC2)O3)c1 (configuration not stated)	-9.0%	-3.0%	x	3.7%	-14.9%
O=C(CCc1nc(-c2ccccc2)no1)NCc1ccco1	6.7%	-10.5%	2.8%	12.1%	3.4%
O=C(CCC(=O)c1cccs1)NCc1ccc(F)cc1	10.9%	-0.5%	1.6%	-5.6%	6.5%
CSc1ccc(CN(C)C(=O)C(Cc2ccccc2)NC(=O)c2ccccc2)cc1 (configuration not stated)	-40.0%	-16.4%	4.7%	u	u
CCOC(=O)c1sc(NC(=O)CCN2CCN(C)CC2)c(C(=O)OCC)c1C	1.1%	13.7%	-3.3%	3.4%	11.0%
COC(=O)c1ccccc1NC(=O)COC(=O)c1ccccc1N=Nc1ccc(N(C)C)cc1	-20.2%	1.2%	-3.8%	4.8%	2.3%
CCOc1ccccc1C(=O)N[C@H](C(=O)Nc1nc2c(s1)CCCC2)C(C)C	-13.0%	20.6%	u	u	10µM*
CNc1nnc(-c2cc3cc(Cl)ccc3oc2=O)s1	10µM*	-5.9%	2.7%	69.2%	42.5%
O=C(NCc1ccco1)c1ccc(N2CCCC2=O)cc1	48.3%	2.0%	-2.1%	-10.2%	33.7%
COc1cc(/C=N/Nc2nnc3c(n2)[nH]c2ccccc23)ccc1O	8.5%	-12.8%	-2.1%	-19.6%	3.0%
SMILES	BRCA1 expr act	GLP-1R agonist	Mito fusion act	GLP1R cytotox	GLP1R inv ag
O=C(COc1cc(F)ccc1[N+](=O)[O-])Nc1ccc2c(c1)OCO2	3.55µM*	0.1%	-1.6%	-22.6%	8.5%
Cc1ccnc(NC(=O)c2ccc(OCC3CCCO3)cc2)c1 (configuration not stated)	u	-5.2%	-13.0%	-12.7%	5.62µM*
COc1cccc(-c2nn(C)c3sc(C(=O)NCCCN(C)Cc4ccccc4)cc23)c1	-28.7%	0.2%	-9.6%	u	5.62µM*
CC(C)NC(=S)N/N=C/c1ccccc1[N+](=O)[O-]	-2.9%	0.0%	5.0%	13.2%	10.0%
Cc1ccc(C(=O)N(Cc2nc3ccccc3c(=O)[nH]2)C2CCCC2)cc1	-23.4%	-10.5%	u	-22.4%	u
CCOc1ccc(N2C(=O)c3ccccc3NC2(C)CC)cc1 (configuration not stated)	3.55µM*	-7.8%	-3.4%	-5.6%	u
CN(C)CCCNC(=O)c1cc(C(=O)Cc2ccccc2)c[nH]1	2.0%	5.3%	-1.9%	-4.4%	-1.7%
